Screening data from PubChem BioAssay.
TIM10 inh = growth inhibitors of TIM10 yeast strain; S. cerevisiae TIM10 strain growth, BacTiter-Glo luminescence, 24 h; inhibition, % at 10 µM; 1.4% of 330,000 active;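 active means inhibition of 40% or more at the single tested concentration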;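 further: wild-type TIM10 isogenic control strain grown at permissive 25 °C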
NALP1 yeast inh = blocks the NALP1 inflammasome reconstituted in yeast | S. cerevisiae NALP1/ASC/caspase-1 growth, X-gal OD620, 72 h | inhibition, % at 10 µM | 0.61% of 280,000 active | AID 2071; in the data active means inhibition mostly above about 24%, no sharp cut-off; inactive means mostly below about 32%
tim10-1 inh = growth inhibitors of tim10-1 mutant yeast | S. cerevisiae tim10-1 ts strain growth, BacTiter-Glo, 24 h | inhibition, % at 20 µM | 2.2% of 330,000 active;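 active means inhibition of at least 40%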;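 further: mutant grown at 25 °C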
tim23-1 inh = growth inhibitors of tim23-1 mutant yeast; S. cerevisiae tim23-1 growth, BacTiter-Glo luminescence, 24 h; inhibition, % at 20 µM; 1.3% of 330,000 active;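 active means growth inhibition of the mutant yeast at or above 50%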;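 further: temperature-sensitive mutant grown at 25 °C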
NALP3 yeast inh = blocks the NALP3 inflammasome reconstituted in yeast; 0.39% of 330,000 active; inhibition, % at 10 µM; Yeast reconstituted NLRP3/ASC/caspase-1, beta-gal luminescence, 24 h;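 active means inhibition of 50% or more; inactive means inhibition below 50%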
tim10-1 confirm = confirmation of tim10-1 mutant yeast growth inhibitors. shares compounds with tim10-1 inh. S. cerevisiae tim10-1 ts strain growth, BacTiter-Glo, 24 h. inhibition, % at 20 µM. 56% of 7,400 active;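 active means inhibition of yeast growth at or above a set limit in either of two repeat tests at 20 µM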;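 further: tim10-1 mutant grown at permissive 25 °C to find synthetic lethal compounds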
tim10 confirm = TIM10 yeast growth inhibition, confirmed; shares compounds with TIM10 inh; S. cerevisiae tim10 strain growth, BacTiter-Glo luminescence, 24 h; inhibition, % at 10 µM; 63% of 4,600 active; AID 463215;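 active means inhibition of yeast growth at or above a set limit in either of two replicates at 10 µM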; further: this counterscreen used the strain with wild-type TIM10
tim23-1 confirm = tim23-1 yeast growth inhibition, confirmed; shares compounds with tim23-1 inh; S. cerevisiae tim23-1 growth, BacTiter-Glo luminescence, 24 h; inhibition, % at 20 µM; 83% of 4,400 active; AID 463218;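 active means inhibition above about 39% in either of two replicate wells at 20 µM, limit read from the data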;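 further: temperature-sensitive tim23-1 mutant grown at 25 °C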
Large screens that a line does not name were inactive (follow-up assays come after a bar, where shown). Compounds with a hit are over-represented: about 4% of the library has one in this group of screens.

COc1ccc(C(=O)NCC(=O)OCC(=O)c2ccc3c(c2)NC(=O)CO3)cc1	none
O=C(CC1Sc2ncnn2C1=O)Nc1ccc(Cl)cc1 (stereo not given)	none
O=C(CNS(=O)(=O)c1ccccc1)NCc1ccco1	none
Cc1cc(S(=O)(=O)N2CCN(c3ccccc3F)CC2)ccc1-n1cnnn1	none
CO/N=C(\Cn1ncc(NC2CCCCC2)c(Br)c1=O)c1ccc(Cl)cc1	none
O=c1c2c(-c3cccs3)csc2ncn1/N=C/c1ccccn1	tim10-1 inh 56.3, tim23-1 inh 60.9 (no result: NALP1 yeast inh) | tim10-1 confirm 60.0 | tim23-1 confirm 62.5
Cc1cc(=O)[nH]c(SCC(=O)C23CC4CC(CC(C4)C2)C3)c1C#N	TIM10 inh 72.7, tim10-1 inh 66.0, tim23-1 inh 74.2 | tim10-1 confirm 60.2 | tim10 confirm 58.7 | tim23-1 confirm 48.9
Cc1ccc(C(=O)NCC(=O)N2CCCCCCC2)cc1C	none (no result: NALP1 yeast inh)
CCN(CC)c1nc(-c2ccccn2)nc(-c2ccccc2)c1C#N	TIM10 inh 60, tim10-1 inh 58, tim23-1 inh 58 | tim10-1 confirm 51 | tim10 confirm 65 | tim23-1 confirm 53
O=C1C(C2=C(O)c3ccccc3C2=O)=Nc2ccccc21	TIM10 inh 56, tim10-1 inh 51, tim23-1 inh 62 | tim10-1 confirm inactive | tim10 confirm 54 | tim23-1 confirm 73
O=c1oc(-c2ccccc2)cc(Cl)c1Cl	TIM10 inh 75.9, tim10-1 inh 81.0 | tim10-1 confirm 86.3 | tim10 confirm 78.2
COCCCNC(=O)c1ccc2c(c1)OCO2	none
COc1cc2c3c(c1)C(C)=CC(C)(C)N3C(=O)C2=O	tim10-1 inh 41.3, tim23-1 inh 56.7 | tim10-1 confirm inactive | tim23-1 confirm 57.3
COc1ccc(NCc2nnc(SCc3ccc(Cl)cc3)n2-c2ccccc2)cc1	TIM10 inh 54.4, tim10-1 inh 52.4 | tim10-1 confirm 39.4 | tim10 confirm inactive
Cc1ccc(-c2csc3ncnc(Sc4nnc(CN5CCCCCC5=O)o4)c23)cc1	TIM10 inh 56, tim10-1 inh 40 | tim10-1 confirm 36 | tim10 confirm 39
COc1ccccc1CN(Cc1nc2ccccc2c(=O)[nH]1)C(=O)Nc1ccc(C)cc1	TIM10 inh 55.2, tim10-1 inh 42.8, tim23-1 inh 59.4 | tim10-1 confirm 38.2 | tim10 confirm 40.3 | tim23-1 confirm 51.3
Cc1onc(-c2ccccc2)c1C(=O)Nc1ccc(Cl)c(S(=O)(=O)N2CCOCC2)c1	none (no result: NALP1 yeast inh)
Cc1nc2c(ccc3nc(NC(=O)Cc4cccc5ccccc45)sc32)s1	tim10-1 inh 55, tim23-1 inh 60 | tim10-1 confirm 37 | tim23-1 confirm 64
CC(C)c1nnc(SCC(=O)Nc2ccc3c(c2)OCCO3)n1C	none
Cc1oc(=O)c(NC(=O)c2cccc(Cl)c2)cc1C(=O)c1ccccc1	TIM10 inh 51, tim10-1 inh 62 | tim10-1 confirm 62 | tim10 confirm 43
COc1ccc(NC(=O)Nc2c[nH]c(=O)[nH]c2=O)cc1	none
CC(C)C(C(=O)NC1CCCC1)N(CC1CCCO1)C(=O)CNS(=O)(=O)c1ccccc1 (stereo not given)	none
CCCC(=O)c1ccc(N2CCN(C(=O)c3ccccc3Br)CC2)c(F)c1	tim10-1 inh 46.3, tim23-1 inh 52.5 | tim10-1 confirm 37.8 | tim23-1 confirm 47.0
N=c1n(CC(=O)c2ccc([N+](=O)[O-])cc2)c2ccccc2n1Cc1ccccc1	none
O=C(Nc1ccccc1C(=O)N/N=C/c1ccncc1)c1ccccc1	TIM10 inh 62.4, tim10-1 inh 68.3, tim23-1 inh 77.0 | tim10-1 confirm 68.3 | tim10 confirm 35.5 | tim23-1 confirm 70.2
Cc1cc(C)c(OCC(=O)NCCCn2nc(C)cc2C)c(C)c1	none (no result: NALP1 yeast inh)
O=c1n(Cc2ccc(Cl)cc2)c2sc3c(c2c2ncnn12)CCCC3	tim10-1 inh 43.6, tim23-1 inh 68.3 | tim10-1 confirm inactive | tim23-1 confirm 58.2
COc1ccc(F)cc1C(=O)C1CCCN(Cc2ccc(Sc3nncn3C)o2)C1 (stereo not given)	none
CCCCN(CC)CCCNC(=O)c1cc2cc3ccc(OC)cc3nc2o1	TIM10 inh 65.9, tim10-1 inh 42.5 | tim10-1 confirm 44.5 | tim10 confirm inactive
O=C(Nc1cccc([N+](=O)[O-])c1)c1ccc2snnc2c1	none
CS(=O)(=O)N1CCN(c2ccccc2NC(=O)c2ccc(-c3ccc(Cl)cc3Cl)o2)CC1	none
O=C(NC(=S)Nc1ccccc1[N+](=O)[O-])c1cncc(Br)c1	none | tim10-1 confirm inactive
Cc1ccc(/C(N)=N/OC(=O)c2cccc(F)c2)cc1	TIM10 inh 76, tim10-1 inh 64, tim23-1 inh 70 | tim10-1 confirm 48 | tim10 confirm 79 | tim23-1 confirm 40
CCOc1ccc(CCNC(=O)COC(=O)CSc2ccccc2C)cc1OCC	none
O/N=C/c1cc(Br)ccc1OCc1ccc(F)cc1	tim10-1 inh 41, tim23-1 inh 59 (no result: NALP1 yeast inh) | tim10-1 confirm 34 | tim23-1 confirm 31
O=C(Nc1ccccn1)c1ccc([N+](=O)[O-])o1	TIM10 inh 44, tim10-1 inh 44 | tim10-1 confirm 39 | tim10 confirm 35
Oc1c(Br)cc(Br)cc1C=NCc1ccccc1	TIM10 inh 59, tim10-1 inh 55, tim23-1 inh 85 | tim10-1 confirm 39 | tim10 confirm 33 | tim23-1 confirm 90
COCCNC(=O)c1oc2ccc3c(c2c1C)C(O)CC(C)(C)O3 (stereo not given)	none
Cc1nc2ccccc2c2c(N)c3ccccc3n12	TIM10 inh 76.6, tim10-1 inh 41.4, tim23-1 inh 53.0 | tim10-1 confirm 47.4 | tim10 confirm inactive | tim23-1 confirm 55.0
CCOc1cccc(-c2c(C(=O)N/N=C/c3cccs3)nnn2-c2nonc2N)c1	none
C=CCc1ccc(OCCCCN2CC(C)OC(C)C2)c(OC)c1 (stereo not given)	none
O=C(CN1CCN(C/C=C/c2ccccc2)CC1)NCc1ccccc1	none
O=C(NCCOC12CC3CC(CC(C3)C1)C2)c1cccc(Br)c1	TIM10 inh 44, tim10-1 inh 42, tim23-1 inh 53 | tim10-1 confirm 33 | tim10 confirm 46 | tim23-1 confirm 46
CCCN1C(=O)/C(=C/c2ccncc2)SC1=S	TIM10 inh 53, tim10-1 inh 45 | tim10-1 confirm inactive | tim10 confirm inactive
Cc1cc(Nc2ccccc2)nc(-c2ccccc2O)n1	TIM10 inh 55.9, tim10-1 inh 63.1, tim23-1 inh 65.3 | tim10-1 confirm 55.2 | tim10 confirm 65.8 | tim23-1 confirm 68.1
O=c1c2c3c(sc2ncn1/N=C/c1ccncc1)CCCC3	TIM10 inh 43, tim10-1 inh 61, tim23-1 inh 66 | tim10-1 confirm 62 | tim10 confirm 50 | tim23-1 confirm inactive
